# Most compounds without a hit are left out; they make up all but 3.4% or so of the library.
# GPR151 activ = activates the human receptor GPR151 | Q8TDV0 | PathHunter beta-arrestin GPR151 cells, luminescence | activation, % at 11.2 µM | 1% of 650,000 active; in the data active = activation above about 4.9%;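 also: 0% = median of compound wells and 100% = cells with positive control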
# TEAD-YAP inh = TEAD-YAP interaction inhibition | HEK-TIYL cells, TEAD-Gal4/YAP UAS-luciferase luminescence | inhibition, % at 9.12 µM | 1.4% of 640,000 active; in the data active = inhibition above about 32%;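 also: 0% = median of test compound wells and 100% = reference inhibitor wells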
# MITF inh = blocks human microphthalmia-associated transcription factor. 0.91% of 650,000 active. AlphaScreen MITF homodimerization, bead proximity signal. O75030. inhibition, % at 2.6 µM; in the data active = inhibition above about 50%;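 also: 0% = vehicle wells with protein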
# FBW7 activator = activators of human E3 ligase FBW7; AID 1259310; AlphaScreen FBW7–phospho-cyclin E peptide binding, activator screen; normalized activity (activation), % at 26.1 µM; Q969H0; 0.13% of 650,000 active; in the data active = normalized activity above about 1.9%;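 also: purified mutant Fbw7 with reduced substrate affinity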
# GPR151 conf act = confirmation of human GPR151 activators; shares compounds with GPR151 activ; GPR151 PathHunter beta-arrestin cells, luminescence, 90 min; % of EA-reagent control over plate median; activation, % at 11.2 µM; 6,700 tested, under 10 active;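 active = mean percent activation across replicates above the confirmation screen cutoff of 4.91%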
# GPR119 ag = GPR119 activation, counter-screen for GPR151 activators; GPR119 PathHunter beta-arrestin cells, luminescence, 90 min; 0 = compound-well median, 100 = enzyme-acceptor control; 0.3% of 6,700 active; activation, % at 11.2 µM; AID 1508611; shares compounds with GPR151 activ;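 active = mean percent activation in the counterscreen above 29.09%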;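 also: counterscreen on off-target GPR119 to flag nonselective hits from the GPR151 activator screen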
# Starred values were filed as active, the others as inactive; . = no result shown; ! = not confirmed by another sample.
SMILES,GPR151 activ,TEAD-YAP inh,MITF inh,FBW7 activator,GPR151 conf act,GPR119 ag
CNC(=O)CC1C(=O)N(c2cccc(C(F)(F)F)c2)C(=S)N1CCc1ccc(OC)c(OC)c1 (stereo unspecified),8.6*,-9,1,0,0,9
O=C(NCCN1CCN(S(=O)(=O)c2ccccc2)CC1)C(=O)NCc1ccco1,5.7*,5,-2,0,0,-8
O=C(c1nn2c(C(F)(F)F)cc(-c3cccs3)nc2c1Cl)N1CCCCC1,6.4*,-1,5,0,1,13
O=C(N/N=C/c1ccccn1)c1ccc([N+](=O)[O-])cc1Cl,2,-5,27,-1,.,.
Cc1cc(NCC2CCCO2)nc(Nc2ccc(N3CCOCC3)cc2)n1 (stereo unspecified),4.9*,20,4,0,0,-7
CCOc1ccc(C)cc1S(=O)(=O)NCC(c1cccn1C)N1CCCC1 (stereo unspecified),5.2*,1,9,0,0,-1
O=C(CSc1n[nH]c(-c2ccncc2)n1)c1ccc(Cl)cc1,5.0*,2,-12,0,-1,-6
N#CCCn1cc(C=O)c(-c2ccc(-c3ccccc3)cc2)n1,5.5*,-12,1,0,0,-6
Cc1cccc(NC(=O)CN2CCCC(c3nc4ccccc4[nH]3)C2)c1 (stereo unspecified),-1,-1,-1,0,.,.
COc1cccc(CN(CCN(C)C)C(=O)Nc2ccc(-c3cn[nH]c3)cc2)c1,-1,-12,1,0,.,.
C/C=C(\C)CN1CCc2nnc(CNC(=O)CCc3cccnc3)n2CC1,15*,5,9,0,0,-4
NC(=O)c1ccc(-c2cncc(C(=O)NC3CC3)c2)cc1,-1,9,-5,0,.,.
O=C(NC1CC1)c1cnc(Nc2ccc3ncccc3c2)s1,6.3*,-37,2,0,-1,-12
C=CCOc1ccccc1CN1CCc2nncn2CC1,7.4*,-3,5,0,0,4
COc1ccc(Cc2nnc(Nc3cc(Cl)ccc3C)[nH]c2=O)cc1,5.0*,-3,13,0,0,14
COC(=O)c1ccc(NC(=O)CSc2nnc(COc3ccc(Cl)cc3)n2C)cc1,3,19,-11,0,.,.
COc1ccc(-n2cc(-c3ccccc3)c3c(NCc4ccc5c(c4)OCO5)ncnc32)cc1,6.1*,-1,16,0,0,9
Cc1ccc([N+](=O)[O-])c(OCCCN2CCOCC2)c1,-1,-7,-10,0,.,.
O=C(O)c1n[nH]c2c1CCCCCC2,1,-11,-7,0,.,.
O=C(CCS(=O)(=O)c1ccc2c(c1)OCC(=O)N2)Nc1ccc(OC(F)(F)F)cc1,7.1*,0,10,0,-1,-10
O=C(/C=C/c1ccco1)NCCCNC(=O)/C=C/c1ccco1,0,-6,27,0,.,.
Cc1ccc(/C=N/NC(=O)c2n[nH]c3c2CCCC3)cc1,-1,18,10,0,.,.
CN(Cc1ccco1)S(=O)(=O)c1nnc(NC(=O)C23CC4CC(CC(C4)C2)C3)s1,3,5,9,0,.,.
CCN(C(=O)Cc1nc(-c2ccc(OC)cc2)no1)c1ccccc1C,8.9*,7,6,0,1,-6
COc1ccc(OC)c(C2=C/C(=C/c3cccc(OC)c3OC)C(=O)O2)c1,5.1*,-6,-5,0,0,4
SMILES,GPR151 activ,TEAD-YAP inh,MITF inh,FBW7 activator,GPR151 conf act,GPR119 ag
COc1ccc(/C=C2\N=C(c3ccc(C)cc3)NC2=O)cc1,0,14,6,1,.,.
Cc1ccc(C(=O)CSc2nnc(-c3ccccc3N)n2C)cc1,5.9*,-10,-4,0,0,-7
CCOc1ccc(C2C(C(=O)OC)=C(C)NC3=C2C(=O)CC(c2ccc(OC)c(OC)c2)C3)cc1 (stereo unspecified),0,-11,0,0,.,.
CC(=O)N1CC(C)Sc2cc(S(=O)(=O)NCc3ccc4c(c3)OCO4)ccc21 (stereo unspecified),5.1*,1,5,0,1,-4
CC(C)CCNC(=O)c1ccc(N(Cc2ccccc2Cl)S(C)(=O)=O)cc1,7.9*,-2,24,0,0,-7
Cc1ccc(NC(=O)C(=O)NCC2CCCN2S(=O)(=O)c2ccc(C)cc2)cc1 (stereo unspecified),-1,4,8,1,.,.
CCOc1cc(/C=C2\C(=O)NC(=O)N(c3cc(C)ccc3C)C2=O)ccc1O,8.9*,18,-9,-1,0,12
c1cncc(Nc2nc(NC3CC3)c3ncn(-c4ccsc4)c3n2)c1,2,11,5,0,.,.
COc1cc([N+](=O)[O-])cc(/C=N/NC(=O)c2cccc(Br)c2)c1O,-2,10,13,0,.,.
O=C(NNC(=O)c1nn(-c2ccc(Cl)cc2)cc1O)c1ccccc1F,1,15,28,0,.,.
CC(Cc1cnccn1)NC(=O)CCc1nnc(CCC2CCCCC2)o1 (stereo unspecified),2,4,2,0,.,.
O=C(NCCO)c1ccn[nH]1,6.0*,11,0,0,0,-8
COC(=O)c1ccc(NC(=O)CSc2nnc(NC(C)=O)s2)cc1,6.4*,5,-14,0,0,0
COc1ccc2oc(=O)c(N(C)S(=O)(=O)c3ccc(C)cc3)cc2c1,5.1*,2,15,0,-1,-2
COc1ccc(CCn2c(SCC(=O)c3ccc(F)cc3)nc3ccccc3c2=O)cc1OC,5.4*,-1,1,0,1,9
c1ccc(-c2noc(CCC3CCCC3)n2)cc1,12*,0,1,0,-1,-8
Cc1cc(Cl)ccc1OCC(=O)Nc1ccc(Cl)cn1,0,-29,9,0,.,.
COCCOC(=O)C1=C(N)Oc2c(oc(CO)cc2=O)C1c1c(F)cccc1Cl (stereo unspecified),5.7*,13,-15,0,0,9
CCOC(=O)N1CCN(C(=O)c2cc3c(s2)-c2ccccc2SC3)CC1,1,-7,5,0,.,.
Oc1ccc(CCNc2nc(Nc3ccc(N4CCOCC4)cc3)nc3nc[nH]c23)cc1,1,21,24,0,.,.
O=C(O)c1cc([N+](=O)[O-])cc([N+](=O)[O-])c1N1CCN(CCO)CC1,5.3*,8,17,0,1,8
COc1ccc2sc(N(Cc3cccnc3)C(=O)c3ccccc3[N+](=O)[O-])nc2c1,8.6*,-1,-3,0,-1,-1
COc1cccc(CNC(=O)CN(C)S(=O)(=O)c2ccc3c(c2)CCC(=O)N3)c1,0,0,0,0,.,.
